Structures can show the parent of a compound that is named as a salt.
System: K562 SF3B1 K700E vs K562 SF3B1 WT
Assay: surviving fraction ratio K562 SF3B1 K700E / K562 SF3B1 WT (each relative to DMSO); higher = less selective killing of SF3B1 K700E cells
Settings: 5 days
Method: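 Drug-sensitivity screen of an in-house 80-compound library in isogenic K562 SF3B1 K700E versus SF3B1 WT cells. 250 cells/well in 384-well plates were exposed 24 h after seeding to 0.5-1000 nM compound for 5 days, and viability was read by CellTiter-Glo. Surviving fraction is relative to DMSO, and the value is the ratio of surviving fraction in K700E to WT cells; the paper calls ratio <0.6 with P<0.01 selective.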

Structure (SMILES): C[C@]12O[C@H](C[C@]1(O)CO)n1c3ccccc3c3c4c(c5c6ccccc6n2c5c31)CNC4=O [lestaurtinib]
- surviving fraction ratio K562 SF3B1 K700E / K562 SF3B1 WT (0.1nM): 0.691
- surviving fraction ratio K562 SF3B1 K700E / K562 SF3B1 WT (0.2nM): 0.885
- surviving fraction ratio K562 SF3B1 K700E / K562 SF3B1 WT (1nM): 0.8
- surviving fraction ratio K562 SF3B1 K700E / K562 SF3B1 WT (2nM): 0.895
- surviving fraction ratio K562 SF3B1 K700E / K562 SF3B1 WT (10nM): 0.877
- surviving fraction ratio K562 SF3B1 K700E / K562 SF3B1 WT (20nM): 0.855
- surviving fraction ratio K562 SF3B1 K700E / K562 SF3B1 WT (100nM): 0.823
- surviving fraction ratio K562 SF3B1 K700E / K562 SF3B1 WT (200nM): 0.907

Structure (SMILES): CCc1cc(Nc2nccc(-c3c(-c4ccc(OC)c(C(=O)Nc5c(F)cccc5F)c4)nc4ccccn34)n2)c(OC)cc1N1CCC(N2CCN(S(C)(=O)=O)CC2)CC1
- surviving fraction ratio K562 SF3B1 K700E / K562 SF3B1 WT (0.5nM): 0.969
- surviving fraction ratio K562 SF3B1 K700E / K562 SF3B1 WT (1nM): 0.921
- surviving fraction ratio K562 SF3B1 K700E / K562 SF3B1 WT (5nM): 0.92
- surviving fraction ratio K562 SF3B1 K700E / K562 SF3B1 WT (10nM): 0.907
- surviving fraction ratio K562 SF3B1 K700E / K562 SF3B1 WT (50nM): 0.817
- surviving fraction ratio K562 SF3B1 K700E / K562 SF3B1 WT (100nM): 0.805
- surviving fraction ratio K562 SF3B1 K700E / K562 SF3B1 WT (500nM): 0.824
- surviving fraction ratio K562 SF3B1 K700E / K562 SF3B1 WT (1000nM): 0.842

Structure (SMILES): Cn1ncnc1[C@H]1c2n[nH]c(=O)c3cc(F)cc(c23)N[C@@H]1c1ccc(F)cc1 [talazoparib]
- surviving fraction ratio K562 SF3B1 K700E / K562 SF3B1 WT (0.5nM): 0.824
- surviving fraction ratio K562 SF3B1 K700E / K562 SF3B1 WT (1nM): 0.778
- surviving fraction ratio K562 SF3B1 K700E / K562 SF3B1 WT (5nM): 0.775
- surviving fraction ratio K562 SF3B1 K700E / K562 SF3B1 WT (10nM): 0.743
- surviving fraction ratio K562 SF3B1 K700E / K562 SF3B1 WT (50nM): 0.552
- surviving fraction ratio K562 SF3B1 K700E / K562 SF3B1 WT (100nM): 0.571
- surviving fraction ratio K562 SF3B1 K700E / K562 SF3B1 WT (500nM): 0.794

Structure (SMILES): COc1cccc2c1C(=O)c1c(O)c3c(c(O)c1C2=O)C[C@@](O)(C(=O)CO)C[C@@H]3O[C@H]1C[C@H](N)[C@H](O)[C@H](C)O1 [doxorubicin.HCl]
- surviving fraction ratio K562 SF3B1 K700E / K562 SF3B1 WT (0.5nM): 0.974
- surviving fraction ratio K562 SF3B1 K700E / K562 SF3B1 WT (1nM): 1.04
- surviving fraction ratio K562 SF3B1 K700E / K562 SF3B1 WT (5nM): 0.718
- surviving fraction ratio K562 SF3B1 K700E / K562 SF3B1 WT (10nM): 1.07
- surviving fraction ratio K562 SF3B1 K700E / K562 SF3B1 WT (50nM): 1.11
- surviving fraction ratio K562 SF3B1 K700E / K562 SF3B1 WT (100nM): 0.446
- surviving fraction ratio K562 SF3B1 K700E / K562 SF3B1 WT (500nM): 1.24
- surviving fraction ratio K562 SF3B1 K700E / K562 SF3B1 WT (1000nM): 2.24

Structure (SMILES): O=C(NOCC1CC1)c1ccc(F)c(F)c1Nc1ccc(I)cc1Cl
- surviving fraction ratio K562 SF3B1 K700E / K562 SF3B1 WT (0.5nM): 1.29
- surviving fraction ratio K562 SF3B1 K700E / K562 SF3B1 WT (1nM): 0.978
- surviving fraction ratio K562 SF3B1 K700E / K562 SF3B1 WT (5nM): 1.08
- surviving fraction ratio K562 SF3B1 K700E / K562 SF3B1 WT (10nM): 0.818
- surviving fraction ratio K562 SF3B1 K700E / K562 SF3B1 WT (50nM): 1.3
- surviving fraction ratio K562 SF3B1 K700E / K562 SF3B1 WT (100nM): 0.822
- surviving fraction ratio K562 SF3B1 K700E / K562 SF3B1 WT (500nM): 0.921
- surviving fraction ratio K562 SF3B1 K700E / K562 SF3B1 WT (1000nM): 0.944

From the supplement of paper PMC10412459
